Only some compounds are listed: those with a hit (about 5.7% of all), similar ones and a draw of the others.
DAX1 inh-1 – DAX1 (NR0B1) inhibitors on StAR promoter, primary screen, cell-based, luminescence, SF-1 (NR5A1), full-length DAX-1; inhibition, % at 6.8 µM; HEK293T StAR-luciferase reporter, SF-1/DAX-1 repression relief; hit rate 1.1% among 370,000;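 active = inhibition above the mean over all tested compounds plus 3 SD, cut at about 3.6% in these data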;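 also: 0% = DAX-1 cells with DMSO and 100% = cells lacking DAX-1 with DMSO; higher inhibition means more luminescence from relief of DAX-1 repression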
AHR act – AHR activators, primary screen, cell-based, luminescence, luciferase reporter, human; AHR-responsive luciferase reporter cells; AID 2796, 2010; hit rate 2.5% among 320,000; activation, % at 5 µM; in the data active = activation above about 47%;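 also: 0% = vehicle wells and 100% = reference agonist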
DAX1 inh-2 – DAX1 (NR0B1) inhibitors, primary screen, cell-based, HEK293, Gal4-DAX1, luciferase luminescence. Nuclear receptor subfamily 0 group B member 1 (Homo sapiens), P51843. HEK293 Gal4-DAX1 luciferase reporter. inhibition, % at 6.75 µM. hit rate 0.99% among 340,000. AID 504766, 2011;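 active = inhibition above the mean over all tested compounds plus 3 SD, cut at about 4.2% in these data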;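 also: 0% = DAX1-transfected cells with DMSO and 100% = empty-vector control cells with DMSO; inhibition shows as a rise in luminescence from relieved DAX1 repression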
ssDAF-12 act – S. stercoralis DAF-12 nuclear receptor activators, primary screen, cell-based, luminescence, HEK293, GRIP1 co-expression, lit1-tk-luc | AID 652126, 2013 | Nuclear hormone receptor DAF-12 (Strongyloides stercoralis) | activation, % at 6.8 µM | hit rate 1% among 370,000 | HEK293 ssDAF-12/GRIP1 lit1-tk-luc reporter; % of 3 µM dafachronic acid response;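 active = activation above the mean over all tested compounds plus 3 SD, cut at about 0.9% in these data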;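 also: 0% = DMSO-only wells and 100% = 3 µM delta7-dafachronic acid wells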
hcDAF12 agonist – H. contortus DAF-12 nuclear receptor activators, primary screen, cell-based, luminescence, HEK293, lit1-tk-luc reporter. HEK293 hcDAF-12 lit1-tk-luc reporter; 0% DMSO, 100% Δ7-dafachronic acid. hit rate 1.4% among 370,000. activation, % at 6.8 µM;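 active = activation above the mean of all tested compounds plus 3 SD, cut at about 5.5% in these data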;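 also: 100% = response to 3 µM Δ7-dafachronic acid high control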
hgDAF-12 ag – H. glycines DAF-12 receptor agonists, primary screen, cell-based, luminescence, HEK293, GAL4 fusion, UAS-luciferase; AID 687014, 2013; HEK293 GAL4-hgDAF12 UAS-luciferase reporter, agonist luminescence; normalized to butyrate control; hit rate 1.8% among 370,000; activation, % at 6.8 µM;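 active = activation above a cutoff set at the mean of all screened compounds plus 3 SD, cut at about 10% in these data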;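 also: 0% = DMSO wells and 100% = sodium butyrate wells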
AHR act cf – AHR activators, confirmation, cell-based, luminescence, luciferase reporter, human; hit rate 87% among 2,300; shares compounds with AHR act; human cells, AHR-responsive luciferase reporter; activation, % at 9 µM; AID 2845, 2010; in the data active = activation above about 49%;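 also: HepG2 hepatoma cells carrying a DRE-driven firefly luciferase reporter; 0% = vehicle wells and 100% = reference agonist wells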
PXR act counter – human PXR activators, counter-screen for AHR activator project, cell-based, luciferase luminescence; shares compounds with AHR act; AID 434939, 2010; hit rate 88% among 2,300; cell-based PXR reporter; activation, % at 11.6 µM; in the data active = activation above about 11%;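 also: human hepatoma DPX-2 cells expressing full-length human PXR; 0% = DMSO and 100% = reference agonist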
DAX1 conf – DAX1 (NR0B1) inhibitors relieving SF-1 repression, confirmation, cell-based, luminescence, HEK293T, full-length DAX-1, SF-1 activated StAR promoter. shares compounds with DAX1 inh-1. HEK293T StAR-promoter luciferase reporter, SF-1/DAX-1 repression. inhibition, % at 6.8 µM. hit rate 87% among 2,400;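 active = inhibition above the average of every tested compound plus 3 SD, cut at about 3.8% in these data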;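 also: 0% = DAX-1 cells with DMSO and 100% = no DAX-1 control cells with DMSO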
SF1 mutant ctr – StAR reporter signal changes without DAX1, counter-screen for DAX1 inhibitor project, cell-based, luminescence, AF-2 mutant SF-1, transactivation. shares compounds with DAX1 inh-1. HEK293 StAR-luciferase, SF-1 AF2 mutant. inhibition, % at 6.8 µM. hit rate 78% among 2,400. AID 652136, 2013;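 active = inhibition above the mean of all tested compounds plus 3 SD, cut at about 3% in these data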;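 also: 0% = DAX-1 transfected cells with DMSO and 100% = cells without DAX-1 with DMSO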
LXR ag – LXR agonists, Gal4 luciferase reporter, confirmation, counter-screen for hcDAF-12 agonist project, cell-based, luminescence, HEK293, H. contortus campaign; AID 743027, 2013; 3,400 tested, under 10 active; activation, % at 6.8 µM; shares compounds with hcDAF12 agonist; HEK293 Gal4-LXR tk-luc reporter, 24 h; normalized: DMSO 0%, positive control 100%;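 active = mean percent activation of the reporter above a cutoff set as the average over tested compounds plus their standard deviation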
hcDAF12 conf – H. contortus DAF-12 receptor agonists, confirmation, cell-based, luminescence, HEK293, lit1-tk-luc, triplicate. shares compounds with hcDAF12 agonist. HEK293 hcDAF-12 lit1-tk-luc reporter; % of Δ7-dafachronic acid response. activation, % at 6.8 µM. hit rate 61% among 3,400. AID 743032, 2013;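 active = mean activation across triplicate tests above the threshold derived from the earlier primary screen, cut at about 5.5% in these data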;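 also: 0% = DMSO only wells and 100% = 3 µM Δ7-dafachronic acid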
hgDAF12 ag – H. glycines DAF-12 receptor agonists, confirmation, cell-based, luminescence, HEK293, GAL4-LBD fusion; shares compounds with hgDAF-12 ag; AID 743050, 2013; hit rate 80% among 3,300; activation, % at 6.8 µM; HEK293 GAL4-hgDAF12 luciferase reporter, agonist mode; percent of butyrate response;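 active = mean activation over triplicate wells above the hit cutoff derived from the earlier primary screen, cut at about 11% in these data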;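 also: 0% = DMSO low control and 100% = 2 mM sodium butyrate high control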
LXR ag 2 – LXR agonists, Gal4 luciferase reporter, confirmation, counter-screen for hgDAF-12 agonist project, cell-based, luminescence, HEK293, H. glycines campaign | shares compounds with hgDAF-12 ag | 24 h | activation, % at 6.8 µM | 3,300 tested, under 10 active | AID 743051, 2013;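 active = mean activation of the triplicate above a set limit carried over from the primary screen, none filed active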
* hit, by the source's call; ! = not active in a repeat.

COc1ccc(N=Cc2c(O)[nH]c3ccccc23)cc1 was read as DAX1 inh-1 4.2*, AHR act 129*, DAX1 inh-2 1, ssDAF-12 act 1.1*, hcDAF12 agonist 6.9*, hgDAF-12 ag 13*, AHR act cf 67*, PXR act counter 18*, LXR ag 2 and hcDAF12 conf 11*.
Screening COc1ccc(CN=Cc2c(O)[nH]c3ccccc23)cc1 returned DAX1 inh-1 0, AHR act 24, DAX1 inh-2 1, ssDAF-12 act -1, hcDAF12 agonist 2 and hgDAF-12 ag 8.
COc1ccccc1N1CC(C(=O)OCC(=O)c2c(N)n(C)c(=O)n(C)c2=O)CC1=O (stereo unspecified) was read as DAX1 inh-1 0, DAX1 inh-2 1, ssDAF-12 act 0, hcDAF12 agonist 0 and hgDAF-12 ag 4.
For Nc1nc(-c2ccccc2)nc2sc3c(c12)CCCC3 the results were DAX1 inh-1 8.3*, AHR act 92*, DAX1 inh-2 2, ssDAF-12 act 3.0*, hcDAF12 agonist 21*, hgDAF-12 ag 18*, AHR act cf 89*, PXR act counter 54*, DAX1 conf 17*, SF1 mutant ctr 6.5*, LXR ag 2 and hcDAF12 conf 17*.
Nc1ccc(N=Nc2ccccc2)c2cccnc12 was read as DAX1 inh-1 0, AHR act 94*, DAX1 inh-2 2, ssDAF-12 act 1, hcDAF12 agonist 7.4*, hgDAF-12 ag 6, AHR act cf 84*, PXR act counter 12*, LXR ag 0 and hcDAF12 conf 9.5*.
Screening CN1/C(=C/C(=O)C2CCC2)Sc2ccccc21 returned DAX1 inh-1 3, AHR act 138*, DAX1 inh-2 0, ssDAF-12 act 0, hcDAF12 agonist 8.1*, hgDAF-12 ag 12*, AHR act cf 138*, PXR act counter 23*, LXR ag 0 and hcDAF12 conf 4.
Screening COCC(=O)/C=C1\Sc2ccccc2N1C returned DAX1 inh-1 0, AHR act -2, DAX1 inh-2 -1, ssDAF-12 act -1, hcDAF12 agonist -3 and hgDAF-12 ag -16.
Screening CN1/C(=C/C(=O)c2cccs2)Sc2ccccc21 returned DAX1 inh-1 4.4*, AHR act 86*, DAX1 inh-2 1, ssDAF-12 act 4.5*, hcDAF12 agonist 22*, hgDAF-12 ag 18*, AHR act cf 115*, PXR act counter 23*, LXR ag 2 and hcDAF12 conf 24*.
`COc1cc(OC)cc(C(=O)/C=C2\Sc3ccccc3N2C)c1` gave DAX1 inh-1 0, AHR act -3, DAX1 inh-2 -1, ssDAF-12 act -1, hcDAF12 agonist -1 and hgDAF-12 ag 4.
Screening CCCn1c(SCC(=O)Nc2ccc3c(c2)OCCO3)n[nH]c1=O returned DAX1 inh-1 1, DAX1 inh-2 -2, ssDAF-12 act -1, hcDAF12 agonist -1 and hgDAF-12 ag -1.
`c1ccc2[nH]c(-c3ccnc4ccccc34)nc2c1` gave DAX1 inh-1 1, AHR act 90*, DAX1 inh-2 -1, ssDAF-12 act -1, hcDAF12 agonist 6.7*!, hgDAF-12 ag 6, AHR act cf 156*, PXR act counter 26*, LXR ag 0 and hcDAF12 conf 7.9*.
Screening COc1ccccc1-c1noc(-c2ccccc2)n1 returned DAX1 inh-1 3.7*, AHR act 122*, DAX1 inh-2 2, ssDAF-12 act 1, hcDAF12 agonist 5, hgDAF-12 ag 14*, AHR act cf 101*, PXR act counter 26*, hgDAF12 ag 19* and LXR ag 2 1.
